Data: PubChem BioAssay (NCATS)
Several values for one entry are separate records, joined by “and”; a condition that tells them apart may be missing. Equal values may be shown once. Records with an inconclusive call do not appear. Activity calls are given as the source filed them. Unless noted, calls come from the whole dose curve; as a rule, active = well fitted curve in the direction sought with a large enough effect; inconclusive = small, poorly fitted or top-dose-only effect, or another doubt; inactive = no such curve, though single readings can be large; an effect the other way counts as inactive or inconclusive.

Tests used:
[1] = biological target: Glutathione peroxidase 1 (Homo sapiens) (UniProt P07203); assay: Primary qHTS Assay for Inhibitors of Recombinant Selenoprotein Glutathione Peroxidase 1 (GPX1) (AID 1845191); note: nearly all actives have a fitted effect of over 65% in size; note: potency is the fitted concentration of half-maximal effect; for activity, negative = inhibition: % is set by controls: 0 for no effect and ±100 for the full control effect
Glutathione peroxidase 1 (Homo sapiens), sequence (P07203 whole entry, looked up): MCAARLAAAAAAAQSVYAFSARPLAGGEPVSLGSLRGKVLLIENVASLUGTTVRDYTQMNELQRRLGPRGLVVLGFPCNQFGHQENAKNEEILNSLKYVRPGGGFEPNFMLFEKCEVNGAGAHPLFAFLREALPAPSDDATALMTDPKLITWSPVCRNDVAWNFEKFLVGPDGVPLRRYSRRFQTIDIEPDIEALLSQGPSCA
How it was run: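 GR-coupled assay: compounds preincubated 30 min at room temperature with GPX1, then reaction started with CHP; final 10 nM GPX1, 1 mM GSH, 0.5 mM CHP, 0.5 mM NADPH, 100 nM GR, 0.01% BSA, pH 7.5 Tris buffer. NADPH fluorescence (340/450 nm) read at 0 and 15 min.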

[2] = biological target: Phospholipid hydroperoxide glutathione peroxidase GPX4 (Homo sapiens) (UniProt P36969); assay: Primary qHTS Assay for Inhibitors of Recombinant Selenoprotein Glutathione Peroxidase 4 (GPX4) (AID 1845192); note: nearly all actives have a fitted effect of over 65% in size; for activity change, negative = inhibition: % is set by controls: 0 for no effect and ±100 for the full control effect
Phospholipid hydroperoxide glutathione peroxidase GPX4 (Homo sapiens), sequence (P36969 whole entry, looked up): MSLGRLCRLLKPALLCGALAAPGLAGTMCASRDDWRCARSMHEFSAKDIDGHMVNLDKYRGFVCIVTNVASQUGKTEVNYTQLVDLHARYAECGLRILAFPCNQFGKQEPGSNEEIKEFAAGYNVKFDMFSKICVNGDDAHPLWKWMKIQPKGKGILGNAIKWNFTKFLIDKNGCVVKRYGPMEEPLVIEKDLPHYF
How it was run: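 GR-coupled assay: recombinant GPX4 preincubated 30 min with compound at room temperature; final 200 nM GPX4, 1 mM GSH, 0.5 mM cumene hydroperoxide, 0.5 mM NADPH, 100 nM GR, 0.01% BSA, pH 7.5 Tris. NADPH fluorescence (340/450 nm) read at 0 and 15 min.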

[3] = biological target: Luciferin 4-monooxygenase (Photinus pyralis) (UniProt P08659); assay: Primary firefly luciferase (FLuc) qHTS assay for identification of artifact compounds. (AID 1845220); note: nearly all actives have a fitted effect of over 60% in size;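 for activity change, negative = inhibition: plate controls were DMSO vehicle for no effect and no enzyme for full effect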
How it was run: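 Titrated compounds were incubated 15 min at RT, protected from light, with luciferin and ATP at 10 uM; reaction started with 10 nM FLuc, luminescence imaged at 5 min, and concentration-response fitted by Hill equation.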

[4] = Primary fluorescence-based thiol-reactive (MSTI) qHTS assay for identification of artifact compounds. (AID 1845221); note: nearly all actives have a fitted effect of over 65% in size; note: potency is the fitted concentration of half-maximal effect;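 for activity change, negative = thiol reactive: thiol-reactive compounds lower the probe fluorescence signal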
How it was run: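 One-hour, room-temperature, dark incubation of compound with 4 uM MSTI in PBS (pH 7.4, 2% DMSO) precedes a fluorescence read at 525 nm excitation, 598 nm emission; Hill-equation fitting yields concentration-response values.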

[5] = Primary redox qHTS assay for identification of artifact compounds. (AID 1845223); note: potency is the fitted concentration of half-maximal effect;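 for redox activity (% of DA3003): 0% = DMSO and 100% = reference compound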
How it was run: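 Amplex Red (25 uM) and HRP (250 mU/mL) in HBSS, with compounds for 15 min, then 250 uM DTT for 30 min, room temperature, dark. Fluorescence 525/598 nm read; normalized to DMSO and 10 uM DA3003; Hill fit.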

[6] = test system: Nanoluciferase (engineered Oplophorus gracilirostris luciferase); assay: Primary Nanoluciferase (NLuc) qHTS assay for identification of artifact compounds. (AID 1845222);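 note: NLuc secreted into diluted conditioned medium of S16 cells; 0% = DMSO and -100% = no enzyme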
How it was run: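 qHTS format, against NLuc in S16 cell-conditioned medium. Nano-Glo substrate 1:100 was added after 15 min at room temperature. Luminescence was taken after a further 5 min.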

[7] = qHTS profiling for inhibitors of Plasmodium falciparum proliferation (AID 504749);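 note: 0% = DMSO vehicle and full inhibition = artemisinin control; nearly all actives have a fitted effect of over 60% in size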; conditions: P. falciparum in erythrocytes, SYBR Green DNA, 72 h, at 28.7 µM (top of the series)
How it was run: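 P. falciparum-infected erythrocytes (0.3% parasitemia, 2.5% hematocrit) incubated with compound 72 h at 37 C, 5% CO2. Parasite DNA detected by SYBR Green after lysis, overnight at room temperature; normalised to 0.29 uM artemisinin and DMSO.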

[8] = qHTS drug screen for cell cycle checkpoint inhibitors in PARPi-resistant BRCA-mutant ovarian cancer cell lines. (AID 1963452; calls by dose curve); conditions: PEO1/OlaR viability, CellTiter-Glo luminescence, 96 h, stronger effect = lower value
How it was run: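 PEO1, PEO4 and PEO1/OlaR ovarian cancer cells, 600 per well, exposed 96 h at 37C to a dilution series. Viability read by CellTiter-Glo luminescence, normalized to DMSO and empty wells; activity summarized as Z-AUC.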

[9] = measured here: PEO1 parental Z-AUC

C[C@@H]1O[C@@H](OC[C@H]2O[C@@H](OCC3CCC4CC3C4(C)C)[C@H](O)[C@@H](O)[C@@H]2O)[C@H](O)[C@H](O)[C@H]1O (stereo partly specified)
active: Potency [4] 11.6 µM
inactive: Potency [1] | Potency [2] | Potency [3] | Potency [5]

C=C[C@H]1[C@H](O[C@@H]2O[C@H](CO)[C@@H](O)[C@H](O)[C@H]2O)OC=C2C(=O)OCC[C@]21O
active: Potency [4] 11.7 µM
inactive: Potency [1] | Potency [2] | Potency [3] | Potency [5]

C[C@@H]1O[C@@H](O[C@H]2[C@H](OC(=O)C34CCC(C)(C)CC3C3=CCC5C6(C)CC(O)C(O[C@@H]7O[C@H](CO)[C@@H](O)[C@H](O)[C@H]7O)C(C)(C(=O)O)C6CCC5(C)C3(CO)CC4)O[C@H](C)[C@H](O)[C@@H]2O)[C@H](O)[C@H](O)[C@H]1O[C@@H]1OC[C@@H](O)[C@H](O)[C@H]1O (stereo partly specified)
inactive: Potency [1] | Potency [2] | outcome [3] inactive [at 11.6 µM] | activity change, negative = thiol reactive [4] 89.3% [at 11.5 µM] | redox activity (% of DA3003) [5] 9.03% [at 11.5 µM]

Nc1c(Br)cc(Br)cc1CNC1CCC(O)CC1 (stereo unspecified)
inactive: Potency [1] | Potency [2] | Potency [3] | Potency [4] | Potency [6] | Potency [5] | activity, negative = inhibition ([7]; parasite line A) 8.81% | activity, negative = inhibition ([7]; parasite line B) -8.99%

NC1CCC(N[C@@H]2C[C@H]2c2ccccc2)CC1 (stereo partly specified)
inactive: Potency [1] | Potency [2] | Potency [3] | Potency [4] | Potency [6] | Z-AUC [8] -1.43
-0.571: Z-AUC [8, 9]
-0.668: Z-AUC ([8]; measured here: PEO4 Z-AUC)

CC(C)N(C[C@H]1O[C@@H](n2cnc3c(N)ncnc32)[C@H](O)[C@@H]1O)C1CC(CCc2nc3ccc(C(C)(C)C)cc3[nH]2)C1 (stereo partly specified)
inactive: Potency [1] | Potency [2] | Potency [3] | Potency [4] | Potency [6] | Z-AUC [8] 1.59
1.75: Z-AUC [8, 9]
1.7: Z-AUC ([8]; measured here: PEO4 Z-AUC)

O=c1ccn([C@@H]2O[C@H](CO)[C@@H](O)[C@H]2O)c(=O)[nH]1
1.05: Z-AUC [8, 9]
inactive: Potency [1] | Potency [2] | Potency [3] | Potency [4] | Potency [6] | Potency [5] | Z-AUC [8] 1.3
0.867: Z-AUC ([8]; measured here: PEO4 Z-AUC)

CC(C)C1=CCC(C)(O)C(OC2OC(CO)C(O)C(O)C2O)C1 (stereo unspecified)
inactive: Potency [1] | Potency [2] | Potency [3] | Potency [5]
active: Potency [4] 2.33 µM

C=C(C(=O)OC)C1CCC2(C)C(O[C@@H]3O[C@H](CO)[C@@H](O)[C@H](O)[C@H]3O)CC(=O)C(C)C2C1O (stereo partly specified)
inactive: Potency [1] | Potency [2] | Potency [3] | Potency [5]
active: Potency [4] 4.12 µM

CC1(C)CCC(C)(C)c2cc([C@@H](O)C(=O)Nc3ccc(C(=O)O)cc3F)ccc21
inactive: Potency [1] | Potency [2] | Potency [3] | Potency [4] | Potency [5]

C=CC(C)(C)O[C@@H]1O[C@H](CO[C@@H]2OC[C@](O)(CO)[C@H]2O)[C@@H](O)[C@H](O)[C@H]1O
inactive: Potency [1] | Potency [2] | Potency [3] | Potency [4] | Potency [5]

CC1=CC(=O)OC(C)(CC(C)(O)C(=O)O)C1 (stereo unspecified)
inactive: Potency [1] | Potency [2] | Potency [3] | Potency [4] | Potency [5]

Cc1nnc(C(C)C)n1C1CC2CCC(C1)N2CC[C@H](NC(=O)C1CCC(F)(F)CC1)c1ccccc1 (stereo partly specified)
1.24 and 0.375: Z-AUC ([8]; measured here: PEO4 Z-AUC)
inactive: Potency [1] | Potency [2] | Potency [3] | Potency [4] | Potency [6] | Z-AUC [8] 1.09 and 0.404
1.65 and 0.521: Z-AUC [8, 9]

N[C@@H](CC(=O)N1CCn2c(nnc2C(F)(F)F)C1)Cc1[nH]nc2c(F)c(F)ccc12
inactive: Potency [1] | Potency [2] | Potency [3] | Potency [4] | Potency [5]

CC(=O)O[C@@H]1[C@H](O[C@@H]2O[C@H](CO)[C@@H](O)[C@H](O)[C@H]2O)[C@@H](O[C@@H]2O[C@@H](C)[C@H](O)[C@@H](O[C@@H]3O[C@H](CO)[C@@H](O)[C@H](O)[C@H]3O)[C@H]2O)[C@H](OC(=O)C23CCC4(C)C(=CCC5C6(C)CC(O)C(O[C@@H]7O[C@H](C(=O)O)[C@@H](O)[C@H](O)[C@H]7O)C(C)(C(=O)O)C6CCC54C)C2CC(C)(C)CC3O)O[C@@H]1C (stereo partly specified)
inactive: outcome [1] inactive [at 9.52 µM] | activity change, negative = inhibition [2] 1.73% [at 9.73 µM] | outcome [3] inactive [at 11.6 µM] | activity change, negative = thiol reactive [4] 205% [at 11.5 µM] | redox activity (% of DA3003) [5] 12.9% [at 11.5 µM]

C=C[C@H]1[C@H](O[C@@H]2O[C@H](CO[C@@H]3OC[C@](O)(CO)[C@H]3O)[C@@H](O)[C@H](O)[C@H]2O)OC=C2C(=O)OCC[C@H]21
inactive: Potency [1] | Potency [2] | Potency [3] | Potency [4]
active: Potency [5] 3.27 µM

CN1C(=O)c2ccccc2-n2c(nc3ccccc3c2=O)/C1=C/c1ccccc1
inactive: Potency [1] | Potency [2] | Potency [3] | Potency [4] | Potency [5]

CCc1cc2c(=O)c(-c3nc4ccccc4s3)coc2c(CN2CCCCC2)c1O
inactive: Potency [2] | Potency [3] | Potency [4] | Potency [5]
active: Potency [1] 11.1 µM
